PubChem BioAssay (NCATS)
Inconclusive results are not listed. A number with no mark means an inactive call. The call rests on the fitted dose curve; in most records, active means well fitted curve in the direction sought with a large enough effect; inconclusive means small, poorly fitted or top-dose-only effect, or another doubt; inactive means no such curve, though single readings can be large or run the other way.

assay: qHTS Assay for Identifying Gametocytocidal Compounds (AID 743244);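 further: actives lower the fluorescent signal which means gametocytes are killed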; conditions: P. falciparum 3D7 stage III-V gametocytes, alamarBlue, 72 h; max response: active compounds read low
Summary of the method: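 Using 20,000 stage III–V 3D7 gametocytes per well, compounds were incubated 72 h under 37 °C/5% CO2. Viability was then assessed by 24 h alamarBlue reduction, measured fluorometrically at 525/598 nm.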
On the % scale 0 is the no-effect control and ±100 the full control effect.

**Q.** Which max response does the source give for `CCOC(=O)[C@H](CCc1ccccc1)N[C@@H](C)C(=O)N1Cc2cc(OC)c(OC)cc2C[C@H]1C(=O)O` here?
**A.** The max response was 0.618%.

**Q.** With `Nc1ccncc1N` as the compound, how does the max response read?
**A.** Its max response is 8.86%.

**Q.** With `CC1(C)S[C@@H]2[C@H](N=CN3CCCCCC3)C(=O)N2[C@H]1C(=O)O` as the compound, how does the max response read?
**A.** Its max response is -2.77%.

**Q.** With `Cc1c(I)c(=O)n(-c2ccccc2)n1C` as the compound, how does the max response read?
**A.** Its max response is 4.77%.

**Q.** With `CCOC(=O)[C@H](CCc1ccccc1)N[C@@H](C)C(=O)N1CCC[C@H]1C(=O)O` as the compound, how does the max response read?
**A.** The max response was -2.72%.

**Q.** For `CCN(CC)CCOC(=O)C(c1ccccc1)c1ccccc1`, which max response is on record?
**A.** The max response was -5.96%.

**Q.** Which max response does the source give for `NC(=O)NS(=O)(=O)c1ccc(N)cc1` here?
**A.** The max response was 3.95%.

**Q.** With `O=C(/C=C/c1ccccc1)OCc1ccccc1` as the compound, how does the max response read?
**A.** The max response was 18.6%.

**Q.** With `COC(=O)N/N=C/c1c[n+]([O-])c2ccccc2[n+]1[O-]` as the compound, how does the max response read?
**A.** Its max response is 5.03%.

**Q.** With `O=S1(=O)OC(c2ccc(O)cc2)(c2ccc(O)cc2)c2ccccc21` as the compound, how does the max response read?
**A.** Its max response is 21.8%.

**Q.** With `CCN1CC(CCN2CCOCC2)C(c2ccccc2)(c2ccccc2)C1=O` (stereo unspecified) as the compound, how does the max response read?
**A.** The max response was 3.23%.

**Q.** For `CN(C(=O)c1c(O)c2ccccc2n(C)c1=O)c1ccccc1`, which max response is on record?
**A.** The max response was -2.29%.

**Q.** With `CC(=O)SC[C@@H](Cc1ccccc1)C(=O)NCC(=O)OCc1ccccc1` as the compound, how does the max response read?
**A.** Its max response is 3.78%.

**Q.** With `CCC(C)(CN(C)C)OC(=O)c1ccccc1` (stereo unspecified) as the compound, how does the max response read?
**A.** Its max response is -2.53%.

**Q.** For `CO[C@@]1(NC(=O)C(C(=O)O)c2ccc(O)cc2)C(=O)N2C(C(=O)O)=C(CSc3nnnn3C)CO[C@@H]21` (stereo partly specified), which max response is on record?
**A.** Its max response is 2.23%.

**Q.** With `C[C@@H](N)C(=O)O` as the compound, how does the max response read?
**A.** The max response was -2.49%.
